The values below come from PubChem BioAssay (EPA / NIEHS).

What is called AC50 is the concentration at which the activity in the assay is half-maximal.

Read-out in experiment [1]: Interferon-inducible T-cell alpha chemoattractant (ITAC), CXCL11 (gene 6373)
Kind of experiment: BSK_hDFCGF_ITAC: BioMAP Diversity Plus: hDFCGF Assay for Interferon-inducible T-cell alpha chemoattractant (ITAC) Biomarker Activity (AID 2284251). Particulars: primary human foreskin fibroblasts. The method, boiled down: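 Chemical dosing of primary human foreskin fibroblast cultures preceded ELISA measurement of I-TAC at 24 h. Response was analysed in the positive direction using DMSO as baseline, while parallel SRB staining measured cytotoxicity.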

Read-out in experiment [2]: Plasminogen activator inhibitor-1 (PAI1), SERPINE1 (gene 5054)
Briefly: BSK_KF3CT_PAI1: BioMAP Diversity Plus: KF3CT Assay for Plasminogen activator inhibitor-1 (PAI1) Biomarker Activity (AID 2284252). Particulars: primary human keratinocytes with fibroblasts. The method, boiled down: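 Keratinocyte + dermal fibroblast co-culture (human primary); 24 h post-dose; PAI-1 by ELISA; gain-of-signal fit vs DMSO control.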

Read-out in experiment [3]: Macrophage Inflammatory Protein-1 Alpha (MIP1a), CCL3 (gene 6348)
Briefly: BSK_IMphg_MIP1a: BioMAP Diversity Plus: IMphg Assay for Macrophage Inflammatory Protein-1 Alpha (MIP1a) Biomarker Activity (AID 2284255). The following applies: primary human endothelial cells with macrophages. In a few lines: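 MIP-1a protein levels were quantified by ELISA after 24 h treatment of human endothelial cell–macrophage co-cultures, compared with DMSO. Parallel cultures were fixed with TCA and stained with 0.1% SRB to gauge overt cytotoxicity.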

Read-out in experiment [4]: Plasminogen activator inhibitor-1 (PAI1), SERPINE1 (gene 5054)
Kind of experiment: BSK_MyoF_PAI1: BioMAP Diversity Plus: MyoF Assay for Plasminogen activator inhibitor-1 (PAI1) Biomarker Activity (AID 2284256).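 On outcome: PAI-1 protein level measured by ELISA in fibroblast cultures; PAI-1 read 24 h after compound addition.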 Particulars: primary human lung fibroblasts. In a few lines: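 Primary human lung fibroblasts are dosed and incubated 24 h. PAI-1 is then measured by ELISA, while parallel cultures undergo SRB staining for overt cytotoxicity. Increases over DMSO define activity.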

Read-out in the next experiment: CD69, CD69 (gene 969)
Kind of experiment: BSK_IMphg_CD69: BioMAP Diversity Plus: IMphg Assay for CD69 Biomarker Activity (AID 2284257). Particulars: primary human endothelial cells with macrophages. In a few lines:
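Readout is ELISA for CD69 in primary human venular endothelial cell/macrophage co-culture, taken at 24 h post-dosing. SRB staining of parallel cultures gauged overt cytotoxicity; signal increase versus DMSO defined activity.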

Read-out in experiment [5]: Eotaxin 3, CCL26 (gene 10344)
Briefly: BSK_BF4T_Eotaxin3: BioMAP Diversity Plus: BF4T Assay for Eotaxin 3 Biomarker Activity (AID 2284258). The following applies: primary human bronchial epithelial cells with fibroblasts. The method, boiled down: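 ELISA measurement of Eotaxin-3 after 24 h chemical exposure in a bronchial epithelial/dermal fibroblast co-culture, with DMSO as baseline. Parallel SRB staining (0.1% SRB after 10% TCA fixation, 560 nm) flagged overt cytotoxicity.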

Read-out in experiment [6]: Monocyte Chemoattractant Protein-1 (MCP1), CCL2 (gene 6347)
Kind of experiment: BSK_BF4T_MCP1: BioMAP Diversity Plus: BF4T Assay for Monocyte Chemoattractant Protein-1 (MCP1) Biomarker Activity (AID 2284259). The following applies: primary human bronchial epithelial cells with fibroblasts. The method, boiled down:
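MCP-1 ELISA readout taken 24 h after dosing in the BF4T system (bronchial epithelial cells plus dermal fibroblasts). Parallel SRB total-protein staining flagged cytotoxicity; DMSO served as baseline, positive fitting direction.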

Read-out in experiment [7]: Intercellular Adhesion Molecule 1 (ICAM1), ICAM1 (gene 3383)
Kind of experiment: BSK_BF4T_ICAM1: BioMAP Diversity Plus: BF4T Assay for Intercellular Adhesion Molecule 1 (ICAM1) Biomarker Activity (AID 2284260). The following applies: primary human bronchial epithelial cells with fibroblasts. In a few lines:
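ICAM-1 levels measured by ELISA after 24 h chemical treatment of bronchial epithelial cell/dermal fibroblast co-cultures, read against DMSO baseline. Overt cytotoxicity checked in parallel cultures by sulforhodamine B staining.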

Read-out in experiment [8]: Interleukin-8 (IL8), CXCL8 (gene 3576)
Briefly: BSK_MyoF_IL8: BioMAP Diversity Plus: MyoF Assay for Interleukin-8 (IL8) Biomarker Activity (AID 2284261). Particulars: primary human lung fibroblasts. The method, boiled down: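 IL-8 levels were measured by ELISA in human lung fibroblasts harvested 24 h after compound addition. Responses were analysed as gain of signal over the DMSO baseline.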

Read-out in a further experiment: CD90, THY1 (gene 7070)
Briefly: BSK_BF4T_CD90: BioMAP Diversity Plus: BF4T Assay for CD90 Biomarker Activity (AID 2284262). The following applies: primary human bronchial epithelial cells with fibroblasts. In a few lines: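 CD90 levels by ELISA after 24 h treatment of human bronchial epithelial cell/dermal fibroblast cultures, analysed versus DMSO. Overt cytotoxicity checked in parallel cultures by sulforhodamine B staining.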

Several values for one entry are separate records, joined by “and”; a condition that tells them apart may be missing. Equal entries are not always repeated. Some compounds were tested as several samples or in several runs, with calls that do not always agree. Activity calls are given as the source filed them. How the source made its calls: active means hit-call score of the fitted dose curve at least 0.9, where 1 is the maximum; inactive means score below 0.9.

Take `CN(CCO)S(=O)(=O)C(F)(F)C(F)(F)C(F)(F)C(F)(F)C(F)(F)C(F)(F)C(F)(F)C(F)(F)F`: the outcome in experiment [1] was “inactive”; in experiment [2], “inactive”; in experiment [3], “inactive”; in experiment [4], “inactive”; with CD69, CD69 (gene 969) it was “inactive”; in [5] it was “inactive”. Further, the outcome in experiment [6] is “inactive”; in experiment [7], “inactive”; in [8] it was “inactive”; in the experiment with CD90, THY1 (gene 7070), “inactive”. The concentration at half-maximal activity (AC50) in [2] was 0.0715 µM (active).

Turning to `O=P(O)(O)CCC(F)(F)C(F)(F)C(F)(F)C(F)(F)C(F)(F)C(F)(F)F`, the outcome in experiment [1] was “inactive”; in experiment [2], “inactive”; in [3], “inactive”; in experiment [4], “inactive”; with CD69, CD69 (gene 969), “inactive”; in experiment [5] it was “inactive”. The outcome in [6] is “inactive”; in experiment [7] it was “inactive”; in experiment [8] it was “inactive”; in the experiment with CD90, THY1 (gene 7070) it was “inactive”.

As to `O=C(O)CCC(F)(F)C(F)(F)C(F)(F)C(F)(F)C(F)(F)C(F)(F)F`, the outcome is “inactive” in experiment [1]; “inactive” in experiment [2]; “inactive” in experiment [3]; “inactive” in experiment [4]; “inactive” with CD69, CD69 (gene 969); “inactive” in [5]. For the same molecule, the outcome in [6] was “inactive”; in experiment [7], “inactive”; in experiment [8], “inactive”; with CD90, THY1 (gene 7070), “inactive”. Moreover, the AC50 in experiment [3] was 7.18 µM (active) and 19.2 µM (active); in the experiment with CD69, CD69 (gene 969) it was 13.6 µM (active); in experiment [5] it was 2.88 µM (active).

As to `O=C(CC(=O)C(F)(F)C(F)(F)C(F)(F)F)c1cccs1`, the AC50 in experiment [1] is 7.8 µM (active); in experiment [2], 18.7 µM (active); in [3], 52.5 µM (active) and 24.1 µM (active); with CD69, CD69 (gene 969) it was 30 µM (active); in [5], 12.8 µM (active) and 13 µM (active); in experiment [6], 22.9 µM (active) and 10.9 µM (active). Besides, the half-maximal activity concentration (AC50) in experiment [7] is 20 µM (active) and 18.8 µM (active); in the experiment with CD90, THY1 (gene 7070), 9.69 µM (active). Further, the outcome in experiment [1] was “inactive”; in experiment [2], “inactive”; in experiment [4], “inactive”; in [8] it was “inactive”; with CD90, THY1 (gene 7070), “inactive”.

For the molecule `CCCCC(CC)C(=O)OCCOCCOCCOCCOC(=O)C(CC)CCCC` (stereo unspecified), the result in experiment [4] and in experiment [8] was inactive.

On to `CC(C)(C)c1ccc(O)c(O)c1`, for which the AC50 in [4] was 33.3 µM (active). In addition, the result in experiment [8] was inactive.

Regarding `COCN(COC)c1nc(N(COC)COC)nc(N(COC)COC)n1`, the outcome in [4] and in [8] was inactive.

For the molecule `Cc1ccc(C(=O)c2ccccc2)cc1`, the outcome in experiment [4] and in experiment [8] was inactive.

Regarding `CCCCCCCCCCCCCCCCCC[N+](C)(C)Cc1ccccc1`, the concentration at half-maximal activity (AC50) in [4] was 2.91 µM (active); in [8], 5.06 µM (active).

As to `C=CC(C)(CCC=C(C)C)OC(C)=O` (stereo unspecified), the outcome in [4] and in experiment [8] was inactive.

Turning to `O=C1c2ccc(O)c(O)c2C(=O)c2c(O)ccc(O)c21`, the outcome in experiment [4] and in experiment [8] was inactive.

With `COC1=CC(=O)C[C@@H](C)[C@]12Oc1c(Cl)c(OC)cc(OC)c1C2=O`, the outcome in experiment [4] and in experiment [8] was inactive.

`CN(C)c1ccc(C(=C2C=CC(=[N+](C)C)C=C2)c2ccccc2)cc1`: the values for the concentration at half-maximal activity (AC50) in [4] and in experiment [8] were 0.675 µM (active) and 2.76 µM (active), respectively.

For `Clc1ccc(Nc2nnc(Cc3ccncc3)c3ccccc23)cc1`, the outcome in experiment [4] and in experiment [8] was inactive.

With `CC1=NN(c2ccccc2)C(=O)C1`, the result in experiment [4] and in [8] was inactive.

In the case of `O=C1OC2(c3ccccc31)c1cc(I)c(O)c(I)c1Oc1c2cc(I)c(O)c1I`, the AC50 was 2.72 µM (active) in experiment [4] and 3.37 µM (active) in [8].

Take `Cc1cccc2c1ccc1ccccc12`: the outcome in experiment [4] and in experiment [8] was inactive.

Regarding `CCCCCc1ccc(O)cc1`, the half-maximal activity concentration (AC50) in [4] is 32.2 µM (active). Further, the outcome in experiment [8] was inactive.

For `C[C@]12CC[C@@H]3c4ccc(O)cc4CC[C@H]3[C@@H]1C[C@@H](O)[C@@H]2O`, the result in experiment [4] and in experiment [8] was inactive.

Turning to `COc1cccc(O)c1`, the outcome in [4] and in experiment [8] was inactive.

With `CCOC(=O)CN[C@@H](C(=O)N1CC[C@H]1C(=O)NCc1ccc(/C(N)=N/O)cc1)C1CCCCC1`, the outcome in experiment [4] and in experiment [8] was inactive.

For the molecule `CC[N+](CC)(CC)Cc1ccccc1`, the result in experiment [4] and in experiment [8] was inactive.

Turning to `O=C(NO)c1ccccc1`, the result in [4] and in experiment [8] was inactive.

On to `OCCN1CN(CCO)CN(CCO)C1`, for which the outcome in [4] and in experiment [8] was inactive.

`C=COC(=O)C(C)(C)CCCCCC`: the AC50 in experiment [4] was 34 µM (active). Moreover, in [8], the result was inactive.

`COc1cc(OC)nc(NC(=O)NS(=O)(=O)Nc2ccccc2C(=O)N(C)C)n1`: the result in experiment [4] and in experiment [8] was inactive.
